These results are taken from PubChem BioAssay (EPA / NIEHS).

“And” between values parts separate entries of the source, which are not always exact repeats. Equal values may be shown once. Results filed as inconclusive are left out. The source made the active and inactive calls. The calls were made as follows, unless noted: active = hit-call score of the fitted dose curve at least 0.9, where 1 is the maximum; inconclusive = response in the unintended direction; inactive = score below 0.9.

Assay [1] can be described thus: VALA_MIGHUV2_CellCount: Viability Assessment in the VALA Sciences human Umbilical Vein Endothelial Cell Migration (MIGHUV) Assay, Area of Scratch Wound after Recovery (AID 2284314). A digest of the protocol: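 Scratch-wounded HUVEC monolayers received test chemical within 30 min, 6-point concentration response in triplicate, 0.1 % DMSO vehicle. After 24 h wound recovery, fixed cells were Hoechst-stained and nuclei imaged; loss of signal versus DMSO indicates reduced viability.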

Assay [2] is described as follows: VALA_MIGHUV2_Bcatenin: VALA Sciences human Umbilical Vein Endothelial Cell Migration (MIGHUV) Assay, Nuclear Translocation of beta-Catenin after Recovery (AID 2284315). The essentials: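 HUVEC (4000 cells/well) scratch-wounded, dosed within 30 min over 6 concentrations in triplicate, recovered 24 h. After fixation, Hoechst and anti-beta-catenin immunofluorescence imaged for nuclear CTNB. Gain of signal versus 0.1% DMSO.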

The nature of assay [3]: VALA_MIGHUV2_WoundArea: VALA Sciences human Umbilical Vein Endothelial Cell Migration (MIGHUV) Assay, Area of Scratch Wound after Recovery (AID 2284316). A digest of the protocol: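 HUVEC seeded at 9000 cells/well, scratched after 24 h; test chemical added within 30 min, 6-point concentration response in triplicate (0.1% DMSO vehicle). After 24 h wound recovery, cells fixed and Hoechst-stained nuclei in wound area imaged; Cytochalasin D reference control.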

Assay [4] in a line: VALA_MIGHUV1_ScratchOnly_CellCount: Viability Assessment in the VALA Sciences human Umbilical Vein Endothelial Cell Migration (MIGHUV) Assay, Scratch Wound Inhibited Recovery (AID 2284327). A digest of the protocol:
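HUVEC scratched after 24 h culture, chemical added within 30 min at 6 concentrations in triplicate (0.1% DMSO vehicle). After 24 h recovery, fixed cells were counted by Hoechst nuclear imaging in the wound area.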

Assay [5] in a line: VALA_TUBIPS_Antagonist_CellCount: Viability Assessment in the VALA Sciences human iPS-derived Endothelial Tubule Formation (TUBIPS) Antagonism Assay (AID 2284335).
Assay [6] is described as follows: VALA_MIGHUV1_ScratchOnly_WoundArea: VALA Sciences human Umbilical Vein Endothelial Cell Migration (MIGHUV) Assay, Area of Scratch Wound Inhibited Recovery (AID 2284336). A digest of the protocol: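 HUVEC monolayers (9000 cells/well) were scratched after 24 h, dosed within 30 min (six concentrations, triplicate, 0.1% DMSO), allowed 24 h recovery, then fixed. Hoechst-stained nuclei in the wound imaged; cytochalasin D as reference.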

A short description of assay [7]: VALA_TUBIPS_Agonist_CellCount: Viability Assessment in the VALA Sciences human iPS-derived Endothelial Tubule Formation (TUBIPS) Agonism Assay (AID 2284338).
A short description of assay [8]: CCTE_Deisenroth_DEVTOX-GLR_legacy_CellCount: (Legacy) Viability Assessment in CCTE's DevTox GLR-Endo Assay, Deisenroth Lab (AID 2284331; active = hit-call score of the fitted dose curve at least 0.9, where 1 is the maximum; inactive = score below 0.9). As to conditions: actives raise or lower the signal. A digest of the protocol: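 Nuclei count by fluorescence high-content imaging (5 fields/well) after 48 h differentiation of RUES2-GLR cells. Two exposures, 24 h apart; 1 nM - 200 uM series; n=4. Bidirectional fit vs DMSO.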

In another assay the test system is IYD (gene 389434). The assay can be described thus: CCTE_GLTED_hIYD: CCTE's human Iodotyrosine Deiodinase (xIYD) Inhibition Assay, Great Lakes Toxicology and Ecology Division (GLTED) Lab (AID 2284317).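 Also: cell-free human IYD enzyme made in baculovirus insect cells; iodide freed from monoiodotyrosine measured by cerium arsenite color change at 420 nm.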 A digest of the protocol:
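Absorbance change at 420 nm from the iodide-catalysed cerium-arsenic reaction reports free iodide released by human IYD from monoiodotyrosine. Enzyme, substrate and chemical are incubated 3 h; loss of signal is fitted relative to DMSO baseline.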

Assay [9] can be described thus: CCTE_Mundy_HCI_iCellGluta_NOG_NeuriteLength: CCTE's Neurite Outgrowth Assay in iCellGluta cells for Neurite Length, Mundy Lab (AID 2284318). A digest of the protocol:
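Automated high-content imaging of betaIII-tubulin (Alexa Fluor-488) and Hoechst-stained cells gave neurite length, normalized to the DMSO baseline.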

Assay [10] is described as follows: CCTE_Mundy_HCI_iCellGluta_NOG_NeuronCount: CCTE's Neurite Outgrowth Assay in iCellGluta cells for Neuron Count, Mundy Lab (AID 2284340).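 Also: cells fixed about 48 h after compound addition.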 A digest of the protocol: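 Neuron count read by automated high-content imaging of Hoechst 33342 and betaIII-tubulin/Alexa Fluor-488 labelling in human iPSC glutamatergic neurons. Activity fitted relative to DMSO.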
Assay [11] concerns Brachyury (BRA) Protein Expression, Deisenroth Lab, TBXT (gene 6862). The assay can be described thus: CCTE_Deisenroth_DEVTOX-GLR_legacy_Bra: (Legacy) CCTE's DevTox GLR-Endo Assay Evaluation of Brachyury (BRA) Protein Expression, Deisenroth Lab (AID 2284329; active = hit-call score of the fitted dose curve at least 0.9, where 1 is the maximum; inactive = score below 0.9). The essentials:
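RUES2-GLR human pluripotent cells differentiated 48 h with two 24-h-interval chemical exposures (1 nM - 200 uM, 10 points); fixed, nuclear-stained, imaged. Bra+ cell percentage (intensity 5x BMAD above pluripotent control median) fitted relative to 0.2% DMSO.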

Assay [12] can be described thus: IUF_NPC1_cytotoxicity_72hr: Cytotoxicity Assessment at 72 hours in the Leibniz Research Institute for Environmental Medicine (IUF) Neural Progenitor Cell Proliferation Assay (NPC1) (AID 2284332).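 Also: rising LDH signal means more cytotoxicity.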 The essentials: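 Spheres of primary human neural progenitors are plated one per well on day 0 in growth-factor medium and dosed at once. After three days at 37C, supernatant LDH is measured fluorimetrically via resazurin reduction.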

Assay [13] is described as follows: TAMU_PeakParms_SingleDonor1434_Asystole: Texas A&M University (TAMU) 1.5-hr Human Induced Pluripotent Stem Cell (iPSC)-derived Cardiomyocytes Calcium (Ca+2) Flux Assay for Cardiotoxicity: Asystole (quiescence of beating) (AID 2284328). A digest of the protocol: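 Human iPSC-derived cardiomyocytes (donor 1434) were exposed to 0.2, 1, 10 and 100 uM compound in 0.5% DMSO for 90 min at 37C. Ca2+-dye fluorescence gave average peak frequency; POD is EC95, a 95% beat-rate drop versus DMSO.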

A short description of assay [14]: VALA_TUBHUV_Antagonist_TubuleLength: VALA Sciences human Umbilical Vein Endothelial Tubule Formation (TUBHUV) Antagonism Assay (AID 2284325). The essentials: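 HUVEC–HDF co-culture (1:3) pre-grown 3 days with 10 ng/ml VEGF, then 3 days with compound plus VEGF. Fixed, nuclear and CD31 stained; total tubule length by imaging versus 0.1% DMSO; suramin 100 uM positive control.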

A short description of assay [15]: CCTE_Deisenroth_5AR_NBTE_donor: CCTE's 5alpha-reductase NanoBRET Target Engagement Assay […], Deisenroth Lab (AID 2284319; active = hit-call score of the fitted dose curve at least 0.9, where 1 is the maximum; inactive = score below 0.9). The conditions noted are these: actives raise or lower the signal. A digest of the protocol:
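Donor NanoLuc luminescence at 460-20 nm is the read-out, serving artifact detection. Transiently expressed SRD5A2-NanoLuc in HEK293T; 5 h total chemical exposure, testosterone tracer added for the final 2 h; fitting bidirectional relative to DMSO baseline.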

Assay [16] can be described thus: CCTE_Deisenroth_5AR_NBTE_acceptor: CCTE's 5alpha-reductase NanoBRET Target Engagement Assay - Autofluorescence Screen, Deisenroth Lab (AID 2284321; active = hit-call score of the fitted dose curve at least 0.9, where 1 is the maximum; inactive = score below 0.9;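 also: compound fluorescence in the acceptor channel under 460 nm excitation flags autofluorescence artifacts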). The conditions noted are these: actives raise or lower the signal. The essentials:
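Autofluorescence check: ToxCast chemicals, nominal 100 uM, excitation 460 nm, n=3 runs. Acceptor fluorescence endpoint, bidirectional fit relative to DMSO. Parent assay in HEK293T, 5 h post-dose.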

For another assay, the system named is SRD5A2 (gene 6716). As to the kind of experiment: CCTE_Deisenroth_5AR_NBTE_ratio: CCTE's 5alpha-reductase NanoBRET Target Engagement Assay - Ratio, Deisenroth Lab (AID 2284322; active = hit-call score of the fitted dose curve at least 0.9, where 1 is the maximum; inactive = score below 0.9). The conditions noted are these: actives raise or lower the signal. A digest of the protocol: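 HEK293T transiently expressing SRD5A2-NanoLuc; cells exposed to chemical (8-point, 10 nM - 29.9 uM) for 5 h total, testosterone tracer added for final 2 h. NanoBRET acceptor/donor ratio (650/460 nm), bidirectional fit vs DMSO.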

The nature of assay [17]: VALA_TUBHUV_Agonist_TubuleLength: VALA Sciences human Umbilical Vein Endothelial Tubule Formation (TUBHUV) Agonism Assay (AID 2284337). A digest of the protocol: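 HUVEC co-cultured with fibroblasts (1:3) 3 days in 10 ng/ml VEGF, then 3 days with compound plus VEGF; 0.1 % DMSO neutral control. Fixed, nuclear and CD31 stained; tubule length by fluorescence imaging.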

With `CCCCCCCCCC`, the call in assay [1], in assay [2], in assay [3], in assay [4], in [5] and in assay [6] was inactive. In [7], the concentration at half-maximal activity (AC50) is 7.79 µM (active).

As for `NC(=O)N1c2ccccc2C=Cc2ccccc21`, the concentration at half-maximal activity (AC50) in assay [8] was 67 µM (active).

In the case of `CCCCCCCCCCCCCCCCOS(=O)(=O)O`, in the assay on IYD (gene 389434), the AC50 is 32.7 µM (active).

In the case of `C[C@]12C=CC(=O)C=C1CC[C@H]1[C@@H]3C[C@@H](O)[C@](O)(C(=O)CO)[C@@]3(C)C[C@H](O)[C@@]12F`, in assay [9], the AC50 was 19.8 µM (active).

As for `O=C(Cl)C(F)(F)C(F)(F)C(F)(F)C(=O)Cl`, the molecule was classed as inactive in assay [9] and in [10].

For the molecule `Nc1ccn([C@@H]2O[C@H](CO)[C@@H](O)[C@@H]2O)c(=O)n1`, the AC50 is 741 nM (active) and 1.09 µM (active) in [9]; 0.152 µM (active) in assay [11]; 0.259 µM (active) in assay [8]; 415 nM (active) and 814 nM (active) in assay [10]. Besides, in assay [12], the call was inactive.

As for `c1ccc2cc3ccccc3cc2c1`, the molecule was classed as inactive in assay [9], in [13] and in assay [10].

In the case of `CCCC(CCC)C(=O)O`, the molecule was classed as inactive in [14], in [13], in [11], in [8] and in assay [5].

In the case of `CCCCCOC(C)=O`, the call (in [15]; in assay [16]; with SRD5A2 (gene 6716)) was inactive.

As to `FC(F)(F)C(F)(F)C(F)(F)C(F)(F)C(F)(F)C(F)(F)I`, in assay [9], the call was inactive.

Consider `CCCCCCCC/C=C\CCCCCCCC(=O)OC[C@@H](O)[C@H]1OC[C@H](O)[C@H]1O`, for which the call (in assay [15]; in assay [16]; in the assay with SRD5A2 (gene 6716)) was inactive.

Take `Cn1cc[nH]c1=S`: the molecule was called inactive in [1], in [3], in [9], in assay [4], in [12] and in assay [5]. Further, the molecule was classed as inactive in [6], in [17], in assay [7] and in assay [10].

With `O=S(=O)(O)c1ccc(N=Nc2c(O)ccc3cc(S(=O)(=O)O)ccc23)cc1`, the concentration at half-maximal activity (AC50) in assay [15] is 36.5 µM (active); in the assay with SRD5A2 (gene 6716) it was 61.8 µM (active). The call in assay [16] was inactive.
